Assay results as given in the supplement of paper PMC8728848.
This excerpt belongs to a sample that is enriched for the strongest signals.

Tests used:
Experiment in all cases: glycan array binding signal (z-score within array); higher = stronger binding
Details in all cases: glycan notation: IUPAC condensed, linker removed
Fuc(a1-2)Gal(b1-3)GalNAc = target: Fuc(a1-2)Gal(b1-3)GalNAc
In short: (§1)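 The Consortium for Functional Glycomics database supplied 3228 glycan arrays, of which those lacking an available protein sequence were dropped. The binding signal, a within-array Z-score, was averaged across arrays of the same protein sequence and across linkers. Negative scores can be read as non-binding.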

[1] = target: Fuc(a1-2)Gal(b1-3)GalNAc(b1-3)Gal(a1-4)Gal(b1-4)Glc
In short: as §1

[2] = target: Fuc(a1-2)Gal(b1-3)GlcNAc6S
In short: as §1

Fuc(a1-2)Gal(b1-4)GlcNAc = target: Fuc(a1-2)Gal(b1-4)GlcNAc
In short: as §1

[3] = target: Fuc(a1-2)Gal(b1-4)GlcNAc(b1-3)[Fuc(a1-3)[Gal(b1-4)]GlcNAc(b1-6)]Gal(b1-4)Glc
In short: as §1

[4] = target: Fuc(a1-2)Gal(b1-4)[Fuc(a1-3)]GlcNAc(b1-3)Gal(b1-4)[Fuc(a1-3)]GlcNAc(b1-3)Gal(b1-4)[Fuc(a1-3)]GlcNAc
In short: as §1

[5] = target: Fuc(a1-2)[Gal(a1-3)]Gal(b1-3)GlcNAc
In short: as §1

[6] = target: Fuc(a1-2)[Gal(a1-3)]Gal(b1-3)GlcNAc(b1-6)GalNAc
In short: as §1

[7] = target: Fuc(a1-2)[GalNAc(a1-3)]Gal(b1-4)GlcNAc(b1-2)Man(a1-3)[Fuc(a1-2)[GalNAc(a1-3)]Gal(b1-4)GlcNAc(b1-2)Man(a1-6)]Man(b1-4)GlcNAc(b1-4)[Fuc(a1-6)]GlcNAc
In short: as §1

[8] = target: Fuc(a1-2)[GalNAc(a1-3)]Gal(b1-4)GlcNAc(b1-3)Gal(b1-4)GlcNAc
In short: as §1

[9] = target: Fuc(a1-3)[Gal(b1-4)]GlcNAc(b1-2)Man
In short: as §1

Gal(a1-2)Gal = target: Gal(a1-2)Gal
In short: as §1

[10] = target: Gal(a1-3)Gal(b1-3)GlcNAc(b1-2)Man(a1-3)[Gal(a1-3)Gal(b1-3)GlcNAc(b1-2)Man(a1-6)]Man(b1-4)GlcNAc(b1-4)GlcNAc
In short: as §1

[11] = target: Gal(a1-3)Gal(b1-4)[Fuc(a1-3)]GlcNAc
In short: as §1

[12] = target: Gal(a1-4)Gal(b1-3)GlcNAc(b1-2)Man(a1-3)[Gal(a1-4)Gal(b1-3)GlcNAc(b1-2)Man(a1-6)]Man(b1-4)GlcNAc(b1-4)GlcNAc
In short: as §1

Gal(a1-4)Gal(b1-4)Glc = target: Gal(a1-4)Gal(b1-4)Glc
In short: as §1

Gal(b1-3)GalNAc = target: Gal(b1-3)GalNAc
In short: as §1

[13] = target: Gal(b1-3)GalNAc(a1-3)[Fuc(a1-2)]Gal(b1-4)Glc
In short: as §1

[14] = target: Gal(b1-3)GalNAc(b1-3)Gal(a1-4)Gal(b1-4)Glc
In short: as §1

[15] = target: Gal(b1-3)[GlcNAc(b1-6)]GalNAc
In short: as §1

[16] = target: Gal(b1-3)[Neu5Ac(b2-6)]GalNAc
In short: as §1

[17] = target: Gal(b1-4)GlcNAc(a1-6)Gal(b1-4)GlcNAc
In short: as §1

[18] = target: Gal(b1-4)GlcNAc(b1-2)Man(a1-3)[Gal(b1-4)GlcNAc(b1-2)Man(a1-6)]Man(b1-4)GlcNAc(b1-4)GlcNAc
In short: as §1

[19] = target: Gal(b1-4)GlcNAc(b1-2)Man(a1-3)[Gal(b1-4)GlcNAc(b1-2)Man(a1-6)][GlcNAc(b1-4)]Man(b1-4)GlcNAc(b1-4)[Fuc(a1-6)]GlcNAc
In short: as §1

[20] = target: Gal(b1-4)GlcNAc(b1-2)Man(a1-6)Man(b1-4)GlcNAc(b1-4)GlcNAc
In short: as §1

[21] = target: Gal(b1-4)GlcNAc(b1-2)[Gal(b1-4)GlcNAc(b1-4)]Man(a1-3)[GlcNAc(b1-4)][Gal(b1-4)GlcNAc(b1-2)Man(a1-6)]Man(b1-4)GlcNAc(b1-4)GlcNAc
In short: as §1

[22] = target: Gal(b1-4)GlcNAc(b1-2)[Gal(b1-4)GlcNAc(b1-6)]Man(a1-6)[Gal(b1-4)GlcNAc(b1-2)Man(a1-3)]Man(b1-4)GlcNAc(b1-4)GlcNAc
In short: as §1

[23] = target: Gal(b1-4)GlcNAc(b1-3)Gal(b1-4)GlcNAc(b1-3)Gal(b1-4)GlcNAc(b1-2)[Gal(b1-4)GlcNAc(b1-3)Gal(b1-4)GlcNAc(b1-3)Gal(b1-4)GlcNAc(b1-6)]Man(a1-6)[Gal(b1-4)GlcNAc(b1-3)Gal(b1-4)GlcNAc(b1-3)Gal(b1-4)GlcNAc(b1-2)Man(a1-3)]Man(b1-4)GlcNAc(b1-4)[Fuc(a1-6)]GlcNAc
In short: as §1

[24] = target: Gal(b1-4)GlcNAc(b1-3)Gal(b1-4)[Fuc(a1-3)]GlcNAc(b1-3)Gal(b1-4)[Fuc(a1-3)]GlcNAc
In short: as §1

[25] = target: Gal(b1-4)GlcNAc(b1-6)[Gal(b1-4)GlcNAc(b1-3)]GalNAc
In short: as §1

[26] = target: GalNAc(a1-3)GalNAc(b1-3)Gal(a1-4)Gal(b1-4)Glc
In short: as §1

[27] = target: GalNAc(b1-3)Gal(a1-6)Gal(b1-4)Glc
In short: as §1

GalNAc(b1-4)GlcNAc6S = target: GalNAc(b1-4)GlcNAc6S
In short: as §1

GalNAc3S(b1-4)GlcNAc3S = target: GalNAc3S(b1-4)GlcNAc3S
In short: as §1

GalNAc4S6S(b1-4)GlcNAc = target: GalNAc4S6S(b1-4)GlcNAc
In short: as §1

[28] = target: GlcNAc(b1-2)Man(a1-3)[GlcNAc(b1-2)Man(a1-6)]Man(b1-4)GlcNAc(b1-4)[Fuc(a1-6)]GlcNAc
In short: as §1

[29] = target: GlcNAc(b1-3)Gal(b1-4)GlcNAc(b1-2)[GlcNAc(b1-3)Gal(b1-4)GlcNAc(b1-6)]Man(a1-6)[GlcNAc(b1-3)Gal(b1-4)GlcNAc(b1-2)Man(a1-3)]Man(b1-4)GlcNAc(b1-4)GlcNAc
In short: as §1

[30] = target: GlcNAc(b1-3)Gal(b1-4)GlcNAc(b1-3)Gal(b1-4)GlcNAc(b1-3)Gal(b1-4)GlcNAc(b1-3)Gal(b1-4)GlcNAc(b1-2)Man(a1-3)[GlcNAc(b1-3)Gal(b1-4)GlcNAc(b1-3)Gal(b1-4)GlcNAc(b1-3)Gal(b1-4)GlcNAc(b1-3)Gal(b1-4)GlcNAc(b1-2)Man(a1-6)]Man(b1-4)GlcNAc(b1-4)[Fuc(a1-6)]GlcNAc
In short: as §1

[31] = target: GlcNAc(b1-3)[GlcNAc(b1-6)]Gal(b1-4)GlcNAc
In short: as §1

[32] = target: GlcNAc(b1-4)GlcNAc(b1-4)GlcNAc(b1-4)GlcNAc(b1-4)GlcNAc(b1-4)GlcNAc
In short: as §1

Man(a1-2)Man(a1-3)Man = target: Man(a1-2)Man(a1-3)Man
In short: as §1

[33] = target: Neu5Ac(a2-3)Gal(b1-3)GlcNAc(b1-3)Gal(b1-3)GlcNAc
In short: as §1

[34] = target: Neu5Ac(a2-3)Gal(b1-3)[GlcNAc(b1-6)]GalNAc
In short: as §1

[35] = target: Neu5Ac(a2-3)Gal(b1-4)GlcNAc(b1-3)Gal(b1-4)GlcNAc(b1-6)[Gal(b1-3)]GalNAc
In short: as §1

[36] = target: Neu5Ac(a2-3)Gal(b1-4)GlcNAc(b1-3)Gal(b1-4)[Fuc(a1-3)]GlcNAc
In short: as §1

[37] = target: Neu5Ac(a2-3)Gal(b1-4)GlcNAc(b1-6)[Gal(b1-3)]GalNAc
In short: as §1

[38] = target: Neu5Ac(a2-3)Gal(b1-4)[Fuc(a1-3)]GlcNAc(b1-3)GalNAc
In short: as §1

[39] = target: Neu5Ac(a2-3)[Neu5Ac(a2-6)]GalNAc
In short: as §1

[40] = target: Neu5Ac(a2-6)Gal(b1-4)GlcNAc(b1-2)Man(a1-6)[Man(a1-3)]Man(b1-4)GlcNAc(b1-4)GlcNAc
In short: as §1

Neu5Gc(a2-3)Gal(b1-4)Glc = target: Neu5Gc(a2-3)Gal(b1-4)Glc
In short: as §1

[41] = target: Neu5Gc(a2-3)Gal(b1-4)GlcNAc
In short: as §1

B1: EUL D1A first (Oryza sativa) (protein)
chain: MFGFGHHHNQAPAAPSDPNQIFKIFCRANENYCLTVRDSAVVLAPVNPKDEHQHWFKDMRFSTKVKDGEGMPAFALVNKATGLAVKHSLGQSHPVKLVPFNPEYEDASVLWTESKDVGKGFRCIRMVNNTRLNLDAFHGDKDHGGVRDGTTVVLWEWCKGDNQSWKILPWGPEAHSSSPGAATILEQKLISEEDLNSAVDHHHHHH
- glycan array binding signal (z-score) (Fuc(a1-2)Gal(b1-3)GalNAc): -0.658
- glycan array binding signal (z-score) [1]: 2.66
- glycan array binding signal (z-score) [2]: 3.74
- glycan array binding signal (z-score) (Fuc(a1-2)Gal(b1-4)GlcNAc): -0.369
- glycan array binding signal (z-score) [3]: 2.74
- glycan array binding signal (z-score) [4]: 0.387
- glycan array binding signal (z-score) [5]: 0.384
- glycan array binding signal (z-score) [6]: -0.959
- glycan array binding signal (z-score) [7]: 0.095
- glycan array binding signal (z-score) [8]: -0.61
- glycan array binding signal (z-score) [9]: 3.34
- glycan array binding signal (z-score) (Gal(a1-2)Gal): -0.848
- glycan array binding signal (z-score) [10]: 3.31
- glycan array binding signal (z-score) [11]: -0.411
- glycan array binding signal (z-score) [12]: 2.2
- glycan array binding signal (z-score) (Gal(a1-4)Gal(b1-4)Glc): 0.4
- glycan array binding signal (z-score) (Gal(b1-3)GalNAc): -0.735
- glycan array binding signal (z-score) [13]: -1.67
- glycan array binding signal (z-score) [14]: -0.207
- glycan array binding signal (z-score) [15]: -1.03
- glycan array binding signal (z-score) [16]: -1.15
- glycan array binding signal (z-score) [17]: 1.94
- glycan array binding signal (z-score) [18]: 3.09
- glycan array binding signal (z-score) [19]: -1.23
- glycan array binding signal (z-score) [20]: 3.03
- glycan array binding signal (z-score) [21]: -1.53
- glycan array binding signal (z-score) [22]: -1.05
- glycan array binding signal (z-score) [23]: 2.45
- glycan array binding signal (z-score) [24]: -0.16
- glycan array binding signal (z-score) [25]: -0.802
- glycan array binding signal (z-score) [26]: -0.059
- glycan array binding signal (z-score) [27]: -2.32
- glycan array binding signal (z-score) (GalNAc(b1-4)GlcNAc6S): -0.411
- glycan array binding signal (z-score) (GalNAc3S(b1-4)GlcNAc3S): -0.185
- glycan array binding signal (z-score) (GalNAc4S6S(b1-4)GlcNAc): 0.534
- glycan array binding signal (z-score) [28]: 3.11
- glycan array binding signal (z-score) [29]: 1.95
- glycan array binding signal (z-score) [30]: 2.06
- glycan array binding signal (z-score) [31]: 6.85
- glycan array binding signal (z-score) [32]: -0.541
- glycan array binding signal (z-score) (Man(a1-2)Man(a1-3)Man): 0.615
- glycan array binding signal (z-score) [33]: 0.506
- glycan array binding signal (z-score) [34]: 0.405
- glycan array binding signal (z-score) [35]: 0.24
- glycan array binding signal (z-score) [36]: -0.958
- glycan array binding signal (z-score) [37]: 0.081
- glycan array binding signal (z-score) [38]: 3.45
- glycan array binding signal (z-score) [39]: -0.451
- glycan array binding signal (z-score) [40]: -0.647
- glycan array binding signal (z-score) (Neu5Gc(a2-3)Gal(b1-4)Glc): -0.152
- glycan array binding signal (z-score) [41]: 0.3
